A number with no mark means an inactive call.
system: Caenorhabditis elegans L1 (N2); experiment: survival and reproduction score of C. elegans L1 (0: 0-10 living worms, 1: 11-20, 2: 21-50, 3: >50, 4: overgrown) (score 0-4); higher = more worms, less nematicidal, active = 1 or less; extreme values may be limits of the assay; conditions: 60 µM; 6 days; temperature: 20 °C
In short: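 Worm survival and reproduction were recorded as an ordinal score of living worms per well, read under a dissection microscope. Each 96-well well held about 20 synchronized C. elegans N2 L1s with E. coli HB101 in liquid NGM and compound at 60 µM final (0.6% v/v DMSO), sealed and shaken at 200 rpm, 20 °C, for 6 days. Scores ranged from 0 (0–10 worms) to 4 (overgrown, starved) and were the mean of two biological replicates.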

| SMILES | survival and reproduction score |
| --- | --- |
| COc1ccc(-c2nnc(SCC(=O)Nc3ccccc3F)o2)cc1 | 4 |
| c1ccc(-c2noc(CSc3nc4ccccc4[nH]3)n2)cc1 | 4 |
| FC(F)(F)c1ccc(-c2noc(-c3ccccc3Cl)n2)cc1 | 4 |
| COc1cccc(-c2noc(COc3ccc(C(C)C)cc3)n2)c1 | 4 |
| COc1ccc(-c2noc(C34CC5CC(CC(C5)C3)C4)n2)cc1 | 4 |
| CC(C)C(=O)Nc1ccccc1-c1nc(-c2ccccn2)no1 | 4 |
| CCCCCOC(=O)CSc1nnc(-c2ccc(Cl)cc2Cl)o1 | 4 |
| CC1CC(C)CN(C(=O)CSc2nnc(-c3cccc(Cl)c3)o2)C1 (centres undefined) | 4 |
| Cc1ccc(NC(=O)CSc2nnc(-c3ccccc3)o2)c(C)c1 | 4 |
| Cc1ccc(-c2noc(COc3cc(C)ccc3C)n2)cc1 | 4 |
| O=C(Nc1ccc(-c2noc(-c3ccc(F)cc3)n2)cc1)c1ccc(Br)o1 | 1 (active) |
| CCc1ccc(NC(=O)CSc2nnc(-c3ccc(Cl)cc3Cl)o2)cc1 | 4 |
| Cc1cccc(OCc2nc(-c3ccncc3)no2)c1C | 4 |
| Cc1ccc(-c2nnc(SCC(=O)Nc3cc(C)c(C)cc3Br)o2)cc1 | 4 |
| Ic1ccc(OCc2nc(-c3ccncc3)no2)cc1 | 4 |
| COc1cccc(-c2noc(-c3cc(C)ccc3C)n2)c1 | 4 |
| Clc1ccc(SCc2nc(-c3cccnc3)no2)cc1 | 2.5 |
| Cc1ccc(NC(=O)CSc2nnc(-c3ccccc3)o2)cc1C | 4 |
| O=C(Nc1ccccc1-c1nc(-c2cccnc2)no1)c1cccs1 | 4 |

— the supplement of paper PMC11219838
